Screens: PubChem BioAssay, The Scripps Research Institute Molecular Screening Center
Most compounds without a hit are left out; they make up all but 4.8% or so of the library.
ssDAF-12 act – activators of S. stercoralis DAF-12 nuclear receptor. actives 1% (n = 370,000). HEK293 ssDAF-12/GRIP1 lit1-tk-luc reporter, luminescence; % of 3 µM dafachronic acid response. activation, % at 6.8 µM. AID 652126;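 active means activation above the mean over all tested compounds plus 3 SD, cut at about 0.9% in these data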;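 further: 0% = DMSO-only wells and 100% = 3 µM delta7-dafachronic acid wells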
SMARCA2 act – SMARCA2 function activation, primary screen | actives 1% (n = 370,000) | activation, % at 9.1 µM | MG213 cells, MMTV-luciferase reporter, dexamethasone, overnight; in the data active means activation above about 7.8%;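 further: 0% = vehicle wells and 100% = reference activator wells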
hgDAF-12 ag – activates the H. glycines DAF-12 receptor ligand-binding domain | HEK293 GAL4-hgDAF12 UAS-luciferase reporter, agonist luminescence; normalized to butyrate control | activation, % at 6.8 µM | actives 1.8% (n = 370,000);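 active means activation above a cutoff set at the mean of all screened compounds plus 3 SD, cut at about 10% in these data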;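 further: 0% = DMSO wells and 100% = sodium butyrate wells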
hcDAF-12 act – H. contortus DAF-12 activation, primary screen. HEK293 hcDAF-12 lit1-tk-luc reporter, luminescence; 0% DMSO, 100% Δ7-dafachronic acid. activation, % at 6.8 µM. actives 1.4% (n = 370,000);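 active means activation above the mean of all tested compounds plus 3 SD, cut at about 5.5% in these data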;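 further: 100% = response to 3 µM Δ7-dafachronic acid high control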
DAX1 inh-1 – blocks DAX1 repression of SF-1 activated StAR promoter; HEK293T StAR-luciferase reporter, SF-1/DAX-1 repression relief; inhibition, % at 6.8 µM; actives 1.1% (n = 370,000); AID 652010;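 active means inhibition above the mean over all tested compounds plus 3 SD, cut at about 3.6% in these data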;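 further: 0% = DAX-1 cells with DMSO and 100% = cells lacking DAX-1 with DMSO; higher inhibition means more luminescence from relief of DAX-1 repression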
DAX1 inh-2 – inhibitors of human orphan nuclear receptor DAX1 (NR0B1); inhibition, % at 6.75 µM; actives 0.99% (n = 340,000); HEK293 Gal4-DAX1 luciferase reporter, luminescence;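 active means inhibition above the mean over all tested compounds plus 3 SD, cut at about 4.2% in these data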;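 further: 0% = DAX1-transfected cells with DMSO and 100% = empty-vector control cells with DMSO; inhibition shows as a rise in luminescence from relieved DAX1 repression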
Target sequence (P51843 207-470 limits assumed): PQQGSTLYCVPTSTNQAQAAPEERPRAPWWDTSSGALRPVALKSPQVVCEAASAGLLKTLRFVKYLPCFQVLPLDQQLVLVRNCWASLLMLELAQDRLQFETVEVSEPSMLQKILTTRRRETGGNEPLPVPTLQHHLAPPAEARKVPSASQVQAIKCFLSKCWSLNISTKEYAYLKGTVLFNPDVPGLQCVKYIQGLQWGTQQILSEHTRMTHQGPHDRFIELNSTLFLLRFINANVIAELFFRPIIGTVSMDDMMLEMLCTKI
LXRb hcDAF ctr – counter-screen for hcDAF-12 agonists: agonists of human LXR-beta; shares compounds with hcDAF-12 act; HEK293 Gal4-LXR tk-luc reporter, luminescence, 24 h; normalized: DMSO 0%, positive control 100%; activation, % at 6.8 µM; 3,400 tested, under 10 active; AID 743027;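 active means mean percent activation of the reporter above a cutoff set as the average over tested compounds plus their standard deviation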
Target sequence (P55055 whole entry, looked up, the tested form may be a part): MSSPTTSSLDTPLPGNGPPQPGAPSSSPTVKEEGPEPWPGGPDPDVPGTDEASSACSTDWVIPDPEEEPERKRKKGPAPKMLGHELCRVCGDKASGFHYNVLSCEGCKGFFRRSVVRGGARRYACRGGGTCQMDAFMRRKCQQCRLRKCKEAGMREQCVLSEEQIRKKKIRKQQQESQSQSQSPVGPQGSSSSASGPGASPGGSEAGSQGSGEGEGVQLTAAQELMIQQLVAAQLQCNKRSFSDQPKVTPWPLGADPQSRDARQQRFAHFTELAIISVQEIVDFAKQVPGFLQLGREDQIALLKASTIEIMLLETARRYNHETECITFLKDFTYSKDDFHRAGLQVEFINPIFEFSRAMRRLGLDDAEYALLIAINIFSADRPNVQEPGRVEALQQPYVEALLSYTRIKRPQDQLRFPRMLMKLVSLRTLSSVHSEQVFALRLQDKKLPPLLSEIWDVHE
hcDAF12 conf – confirmation of H. contortus DAF-12 agonists; shares compounds with hcDAF-12 act; HEK293 hcDAF-12 lit1-tk-luc reporter, luminescence; % of Δ7-dafachronic acid response; activation, % at 6.8 µM; actives 61% (n = 3,400); AID 743032;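 active means mean activation across triplicate tests above the threshold derived from the earlier primary screen, cut at about 5.5% in these data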;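 further: 0% = DMSO only wells and 100% = 3 µM Δ7-dafachronic acid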
hgDAF12 conf – confirmation of H. glycines DAF-12 agonists | activation, % at 6.8 µM | AID 743050 | actives 80% (n = 3,300) | shares compounds with hgDAF-12 ag | HEK293 GAL4-hgDAF12 luciferase reporter, agonist mode; percent of butyrate response;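 active means mean activation over triplicate wells above the hit cutoff derived from the earlier primary screen, cut at about 11% in these data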;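 further: 0% = DMSO low control and 100% = 2 mM sodium butyrate high control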
LXR ag 2 – activates human LXR-beta, counter-screen for DAF-12 agonists; HEK293 Gal4-LXR luciferase reporter, 24 h; activation, % at 6.8 µM; 3,300 tested, under 10 active; shares compounds with hgDAF-12 ag;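 active means mean activation of the triplicate above a set limit carried over from the primary screen, none filed active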
Starred values were filed as active, the others as inactive; nt = no result shown.

SMILES	ssDAF-12 act	SMARCA2 act	hgDAF-12 ag	hcDAF-12 act	DAX1 inh-1	DAX1 inh-2	LXRb hcDAF ctr	hcDAF12 conf	hgDAF12 conf	LXR ag 2
CCCCCCCCNC(=O)C1CSCCS(=O)(=O)N1Cc1ccccc1 (stereo unspecified)	-0.9	1.1	0.8	-0.4	-0.6	nt	nt	nt	nt	nt
CCCCOC(=O)c1ccc(NC(=O)c2cnccn2)cc1	-0.9	1.6	4.3	-1.6	0.1	-1.9	nt	nt	nt	nt
O=C(Nc1ccc2c(c1)OCCO2)c1ccc(Cl)cc1Cl	0.9	3.0	13.5*	8.0*	2.0	-1.9	1.8	8.0*	18.7*	0.9
c1ccc(N2CCN(c3cnc4ccccc4n3)CC2)cc1	0.1	4.0	15.4*	7.0*	3.1	0.8	1.2	3.3	20.0*	0.7
Cc1ccc(-c2nc(-c3ccncc3)no2)c(Cl)c1	1.5*	-0.1	15.8*	7.6*	2.7	0.1	1.5	8.5*	16.3*	1.2
O=C(Nc1ccc2c(c1)OCCO2)c1cccc(Cl)c1	-0.1	4.7	17.6*	9.9*	2.0	3.3	1.2	3.7	15.4*	0.7
CC(C)(C)c1ccc(-c2nnc3sc(COc4ccccc4)nn23)cc1	-1.4	3.7	0.8	1.5	-0.1	nt	nt	nt	nt	nt
C#CCN1CC(COCCCC)Oc2cccc(Oc3ccc(C(C)(C)C)c(C)c3)c2S1(=O)=O (stereo unspecified)	-0.6	0.5	-0.5	-1.7	0.4	nt	nt	nt	nt	nt
Cc1ccccc1Cn1cc(NC(=O)c2nn(C)cc2Cl)cn1	-1.2	-0.9	-1.9	-0.6	-0.2	1.1	nt	nt	nt	nt
CC(C)(C)c1cc[n+](/C(C(=S)Nc2ccccc2F)=C(/[O-])c2ccc3c(c2)OCCO3)cc1	0.4	2.6	13.8*	6.8*	1.1	2.1	0.2	7.3*	6.1	0.1
Cc1ccc2c(c1)C(CS(=O)(=O)NCC(C)C)NC2 (stereo unspecified)	-0.7	-2.3	-1.2	1.0	-0.7	nt	nt	nt	nt	nt
CSc1ccccc1OCc1cc(C(=O)N(C)Cc2ccc(C)o2)no1	-1.2	0.7	5.7	2.2	1.7	0.7	nt	nt	nt	nt
Cc1cc(O)cc(=O)n1-c1cccc([N+](=O)[O-])c1	-0.8	-1.9	1.4	-0.5	-0.7	nt	nt	nt	nt	nt
Cc1cc(C)c(NC(=O)C2CCCN2CCO)c(C)c1 (stereo unspecified)	-1.0	-1.1	-0.1	0.8	1.3	1.4	nt	nt	nt	nt
CCOC(=O)c1c(C)oc2c1c(C(c1cccnc1)N1CCOCC1)c(O)c1ccccc12 (stereo unspecified)	2.6*	7.7	13.5*	10.4*	3.0	4.9*	0.5	5.7*	7.9	0.4
COc1ccc(CNC(=O)c2noc3c2CCCC3)cc1	-0.7	1.7	8.9	1.8	0.8	2.9	nt	nt	nt	nt
Cc1ccc2c(c1)C1CS(=O)(=O)N(Cc3ccccc3)C(=O)N1C2 (stereo unspecified)	-0.7	-2.2	-1.2	-2.2	-0.7	nt	nt	nt	nt	nt
O=C(O)/C=C\C(=O)Nc1ccccc1C#Cc1ccc(Br)cc1	2.1*	2.1	21.6*	16.4*	3.8*	3.3	0.1	1.1	16.0*	0.6
O=[N+]([O-])c1ccc(Cl)c(S(=O)(=O)Nc2ccc3cn[nH]c3c2)c1	-0.8	-1.6	-0.9	1.0	-0.7	-1.0	nt	nt	nt	nt
COc1ccc(C(=O)N=c2nc3ccccn3s2)cc1	1.3*	3.5	17.2*	13.8*	3.1	-0.9	1.3	6.0*	11.0*	0.7
CC(=O)Nc1sc2c(c1-c1nc3ccccc3s1)CCCN(C(C)C)C2	7.3*	nt	23.7*	41.6*	nt	nt	2.4	20.6*	6.3	1.0
Cc1cc(NC(=O)c2cc3cccc([N+](=O)[O-])c3[nH]2)ccc1F	-0.1	0.1	14.2*	7.7*	2.4	9.7*	0.9	7.1*	13.4*	0.8
Cc1c(C(=O)Nc2ccc(Br)cc2)cnn1C	2.3*	1.8	15.0*	11.2*	1.8	2.4	0.6	6.1*	12.5*	0.5
O=C(Nc1ccccc1)c1cc2ccc3ccccc3c2s1	2.8*	6.9	15.2*	12.5*	1.5	4.4*	1.0	9.8*	16.1*	0.7
O=C(NCc1ccccc1)[C@@H]1CCCN1C(=O)[C@H]1CCCN1C(=O)c1ccccc1F	-1.0	2.8	-1.3	-1.4	1.3	nt	nt	nt	nt	nt
SMILES	ssDAF-12 act	SMARCA2 act	hgDAF-12 ag	hcDAF-12 act	DAX1 inh-1	DAX1 inh-2	LXRb hcDAF ctr	hcDAF12 conf	hgDAF12 conf	LXR ag 2
CN1CCSc2ccc(C(=O)NCc3ccccc3)cc21	-1.1	0.2	4.5	-0.7	0.3	-0.9	nt	nt	nt	nt
O=C(NCCCn1ccnc1)c1cc(-c2cccs2)on1	-0.1	0.2	53.2*	7.6*	-0.9	3.9	0.5	4.1	50.9*	0.4
Nc1nc(-c2cccnc2)nc2sc3c(c12)CCCC3	1.5*	5.7	19.6*	8.7*	4.5*	1.6	1.4	4.0	15.4*	0.8
Cc1csc(NC(=O)/C=C/c2ccco2)n1	-0.7	5.6	13.9*	6.6*	1.5	0.1	0.9	3.5	13.2*	0.5
CCC(=O)Nc1c(C(=O)Nc2ccc3c(c2)OCCO3)oc2ccccc12	-0.3	-0.5	9.2	3.5	3.3	0.1	nt	nt	nt	nt
CC(=O)Nc1ccc(NC(=O)c2c(C)nn(Cc3ccccc3)c2Cl)cc1	-1.5	-0.1	1.0	-1.3	0.1	-0.6	nt	nt	nt	nt
CC(=O)N1CCCN(C(=O)c2cc(COc3c(F)cccc3F)on2)CC1	-1.1	-0.6	0.6	0.2	-0.7	0.5	nt	nt	nt	nt
CC(OC(=O)c1cc2c(s1)CCCCC2)C(=O)NC(N)=O (stereo unspecified)	-1.8	2.3	1.6	-1.8	-0.6	0.2	nt	nt	nt	nt
Cc1sc(NC(=O)c2ccco2)nc1-c1ccccc1	0.6	5.6	14.4*	7.8*	2.6	3.9	1.4	7.9*	18.0*	0.8
O=C1C(=O)N(c2cccc(Cl)c2)C(c2ccccc2[N+](=O)[O-])/C1=C(\O)c1ccccc1 (stereo unspecified)	nt	nt	nt	nt	nt	-0.9	nt	nt	nt	nt
C[C@@H]1CCN(C2CC2)S(=O)(=O)c2ccc(N3CCC[C@@H]3CO)cc2O1	0.5	-0.6	-0.3	-1.3	-0.3	nt	nt	nt	nt	nt
c1ccc(CSc2nc3ccccc3[nH]2)cc1	0.6	2.1	22.0*	8.6*	3.8*	3.2	1.1	7.4*	16.7*	0.7
